This is a sample that favours compounds with a hit; in the whole collection about 7.3% have one here.
Rab9 prom act – activates the Rab9 promoter | Huh7 Rab9 promoter-luciferase reporter, luminescence, 24 h | Potency, µM (highest dose often 9.22 µM), without a hit: at the top dose activation, negative = inhibition, usual class: activators | 2.8% of 320,000 active | AID 485297; also: % of control where 0% means no effect; nearly all actives have a fitted effect of over 60% in size
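Luciferase signal after 10 min detection reagent at ambient indicates Rab9 promoter upregulation; stably transfected Huh7 cells were treated 24 h with compound in DMSO at 37 °C, 5% CO2.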
Luc counter – blocks Kinase-Glo luciferase, a counter-screen artifact | Potency, µM (highest dose often 38.3 µM), for the others: at the top dose activity change, negative = inhibition, actives largely listed as inhibitors | 0.28% of 200,000 active | AID 1379 | Kinase-Glo luciferase, ATP luminescence, 8 min | Q27757; also: % is scaled to controls: 0 for no effect and ±100 for the full control effect; nearly all actives have a fitted effect of over 60% in size
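Compounds were added to a substrate mix at pH 7.2 (50 mM imidazole, 10 uM ATP, within the enzyme's linear range), followed by Kinase-Glo detection reagent; luminescence was measured after 8 minutes at ambient temperature.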
FLuc modulator – inhibits or activates purified firefly luciferase, miR-21 counter-screen. P08659. purified FLuc, Km substrates, luminescence inhibition. Potency, µM (titrated, usually from 57.5 µM), inactives show top-dose activity change, negative = inhibition, hits mostly inhibitors. 6.9% of 360,000 active. AID 588342;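 also: plate controls were vehicle for no effect and reference inhibitor for full effect; nearly all actives have a fitted effect of over 55% in size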
Target sequence (P08659 whole entry, looked up): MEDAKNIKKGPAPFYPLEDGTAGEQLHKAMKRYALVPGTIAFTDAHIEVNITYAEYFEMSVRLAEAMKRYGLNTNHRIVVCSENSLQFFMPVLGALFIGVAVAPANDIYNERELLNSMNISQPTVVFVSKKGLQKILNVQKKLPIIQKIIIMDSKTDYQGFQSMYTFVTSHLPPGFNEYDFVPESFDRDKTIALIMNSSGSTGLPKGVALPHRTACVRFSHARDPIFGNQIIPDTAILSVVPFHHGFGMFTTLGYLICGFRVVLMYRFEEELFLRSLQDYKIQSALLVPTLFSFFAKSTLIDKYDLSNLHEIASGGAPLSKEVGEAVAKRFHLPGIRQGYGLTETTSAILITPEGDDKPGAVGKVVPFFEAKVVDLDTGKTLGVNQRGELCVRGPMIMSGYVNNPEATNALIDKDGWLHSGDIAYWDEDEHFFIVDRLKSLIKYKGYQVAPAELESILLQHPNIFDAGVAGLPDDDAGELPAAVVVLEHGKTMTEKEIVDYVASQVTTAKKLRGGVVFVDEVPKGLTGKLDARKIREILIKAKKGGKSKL
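Purified P. pyralis luciferase, 10 nM final, with Km-level 10 uM D-luciferin and 10 uM ATP in 50 mM Tris acetate pH 7.5, 10 mM Mg acetate, 0.01% Tween-20, 0.05% BSA; 6-point qHTS titration about 60 µM downward; luminescence read.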
SMN2 splice enh – enhancers of SMN2 splice variant expression; 2.8% of 210,000 active; AID 1458; HEK293 SMN2-luciferase splicing reporter, luminescence, 30-36 h; Potency, µM (doses to about 46.1 µM), without a hit: at the top dose activity change, positive = activation, actives largely listed as activators; also: % of control where 0% means no effect; nearly all actives have a fitted effect of over 55% in size
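qHTS luciferase splicing reporter: luminescence rises when SMN2 exon 7 is included in transfected HEK293 cells. Compound exposure lasted 30-36 h at 37C, with 4.5 mM final sodium butyrate as control, followed by a ONE-Glo read.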
NPC1 promoter act – activates the NPC1 promoter; Huh7 NPC1 promoter luciferase reporter, 24 h; Potency, µM (doses to about 9.22 µM), inactives show at the top dose activation, actives largely listed as activators; 2.4% of 320,000 active; also: % of control where 0% means no effect; nearly all actives have a fitted effect of over 60% in size
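Quantitative HTS used a cell-based reporter: Huh7 cells stably bearing the NPC1 promoter upstream of luciferase were treated with compounds for 24 h, and promoter activation was read as luminescence.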
ELG1 genotoxic – genotoxicity induction in ELG1-luciferase HEK293T cells; HEK293T ELG1-luciferase reporter, luminescence, 16 h; Potency, µM (highest dose often 46 µM), without a hit: at the top dose activity change, positive = activation, most hits filed as activators; 1.3% of 330,000 active; AID 504466; also: % of control where 0% means no effect; nearly all actives have a fitted effect of over 60% in size
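Genotoxic stress is detected as increased luminescence from luciferase-tagged ELG1 in HEK293T cells, measured with ONE-Glo after a 16 hr treatment at 37 °C.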
* marks the source's active call; other numbers are inactive results; u = inconclusive; x = no result given; [ ] = remark or other dose. Calls follow the shape of the dose curve; as a rule, active = well fitted curve in the direction sought with a large enough effect; inconclusive = small, poorly fitted or top-dose-only effect, or another doubt; inactive = no such curve, though single readings can be large; an effect the other way counts as inactive or inconclusive. Potency is read from the fitted curve at half-maximal effect.

SMILES	Rab9 prom act	Luc counter	FLuc modulator	SMN2 splice enh	NPC1 promoter act	ELG1 genotoxic
COC(=O)N/N=C/c1ccc(OCCSc2ccc(Cl)cc2)c(OC)c1	-5%	2%	-1%	6%	-4%	2%
COc1ccc(-c2cc(-c3ccccc3O)[nH]n2)cc1OC	4µM*	10%	2.4µM*	u	u	21µM*
Cc1cc(Nc2ccccc2)nc2cc(O)ccc12	-7%	-1%	17µM*	-6%	-3%	3%
CCOc1cccc(C2c3[nH]c4ccccc4c3CCN2C(=O)Cc2cccc(OCC)c2OCC)c1 (stereo unspecified)	x	x	-1%	-11%	x	x
CCc1ccc(NC(=O)CSC2=Nc3ccccc3C3=NC(CCC(=O)NCCc4ccccc4)C(=O)N23)cc1 (stereo unspecified)	x	x	-10%	x	x	x
C[C@]12CC[C@H]3c4ccc(O)cc4CC[C@@H]3[C@H]1CC[C@@H]2OC(=O)CCc1ccccc1	x	-9%[7.66 µM]	x	6%[9.22 µM]	x	x
O=C(NCc1ccc(F)cc1)c1cccs1	4%	x	3%	x	1%	-1%
COc1ccc(Nc2ccc([N+](=O)[O-])cn2)cc1	u	x	u	x	u	0%
CNS(=O)(=O)c1cccc(C(=O)Nc2cccc(Cl)c2)c1	26%	-1%	u	-19%	19%	1%
Cc1ccc2[nH]c3c(c2c1)CCc1cn[nH]c1-3	u	-4%	11µM*	7%	u	0%
CCN(CC)CCOC(=O)c1ccc(NC(=O)c2cc3c(=O)n(CC)c4ccccc4c3s2)cc1	x	x	-5%	9%	x	x
COc1ccc(C(=O)NOCc2ccccc2)cc1	u	x	1.9µM*	x	u	u
O=C(NNC(=O)c1cc2ccccc2cc1O)c1cccs1	3.5µM*	x	12µM*	x	3.2µM*	u
CCc1ccc(C(=O)Cc2cc3cccc(OC)c3oc2=O)cc1	u	x	15µM*	x	u	13%
O=C(CCC1N=C2c3ccccc3N=C(SCc3cccc(F)c3)N2C1=O)NCc1cccs1 (stereo unspecified)	x	x	0%	x	x	x
Clc1cccc(N/N=C/c2ccncc2)c1	u	-4%	17µM*	u	26%	u
Cc1csc(NC(=O)CCC(=O)c2cccs2)n1	7%	-4%	-13%	-13%	6%	-18%
O=C1/C(=C/c2cccs2)Cc2ccccc21	19%	x	3.8µM*	x	21%	u
CCOc1cc(/C=N/NC(=O)CSc2cccc3cccnc23)ccc1O	-4%	1%	-12%	18%	-2%	-6%
COc1cccc(N/C=C/C(=O)c2ccc(OC)c(OC)c2)c1	u	x	1.3µM*	x	3.5µM*	u
CCCn1cnc2c(SCC(=O)O)nc(N)nc21	x	-2%[7.66 µM]	x	-15%[9.22 µM]	x	x
Cn1c2ccccc2c(=O)c2ccc(C#CC3(N)CCCCC3)cc21	2µM*	x	6.7µM*	x	4µM*	7.3µM*
C(=N\n1cnnc1)/c1ccc(N2CCOCC2)cc1	7%	11%	u	2%	1%	12%
Cc1ccc(C(=O)/C=C\NCc2ccccc2)cc1	u	-1%	11µM*	u	u	14%
Cc1cccc(-c2nnc(SCC(=O)N3CCCC3)o2)c1	4µM*	x	27µM*	x	3.5µM*	u
SMILES	Rab9 prom act	Luc counter	FLuc modulator	SMN2 splice enh	NPC1 promoter act	ELG1 genotoxic
CSc1ncc(C(=O)N2CCN(c3cccc(C(F)(F)F)c3)CC2)c(C)n1	x	x	4%	x	x	x
Cc1sc(NC(=O)c2ccc(=O)n(C)n2)nc1-c1ccccc1	12%	-3%	13µM*	11%	1%	0%
CC(=O)Nc1cccc(/C(C)=N/NC(=S)NC(C)C)c1	29%	0%	24µM*	24%	16%	4%
C[C@@H](NC(=O)[C@@H]1Cc2ccccc2CN1)C(=O)Nc1ccc2c(c1)OCCO2	27%	x	21µM*	x	30%	u
Cc1cc(OCC(=O)O/N=C(\N)Cc2cccs2)ccc1Br	2%	0%	u	7%	-1%	-1%
Cc1ccc(/C=N/N2C(=O)c3ccccc3NC2c2ccc(C)cc2)cc1 (stereo unspecified)	u	0%	u	13µM*	26%	u
COc1ccc(NC(=O)/C(C#N)=C\c2ccc(N3CCOCC3)o2)cc1	u	-8%	1.9µM*	x	u	9%
CCOc1ccc(NC(=O)c2ccccc2OC)cc1	u	-12%	12µM*	u	u	u
Cc1c(C(=O)Nc2ccc3c(c2)CCC3)cccc1[N+](=O)[O-]	u	-4%	13µM*	x	u	u
COc1ccc2nc(Nc3ccccc3OC)sc2c1	0.35µM*	11µM*	0.48µM*	2.8µM*	1.1µM*	u
O=C(CS(=O)(=O)Cc1ccccc1)N1CCc2ccccc21	16%	-1%	-15%	26%	16%	16%
COC(=O)N/N=C/c1c[nH]c2ccccc12	1%	-5%	-16%	-47%	-3%	0%
CCn1nccc1C(=O)Nc1ccc(C(=O)OC(C)C)cc1	u	x	19µM*	x	u	15%
Cc1c(NC(=O)c2ccccc2NC(=O)COc2ccccc2)cccc1C(=O)O	2%	x	-15%	x	-1%	-8%
CC(=O)c1cccc(NC(=O)c2c(-c3ccccc3)c(-c3ccccc3)nn(C)c2=O)c1	x	x	-4%	-9%	x	x
O=C1C(=O)N(C2CCN(S(=O)(=O)c3ccccc3)CC2)CCN1Cc1ccccc1	x	x	-2%	x	x	x
CC(=O)Nc1sc(N/N=C/c2ccccc2F)nc1-c1ccc(C)cc1	10%	x	7.6µM*	x	1%	-2%
O=C(Nc1ccc(Br)cc1Cl)c1ccc2c(=O)n3c(nc2c1)CCC3	3.5µM*	x	21µM*	x	3.5µM*	6.5µM*
COc1ccc(N2C(S)=C(C#N)C(=O)NC23CCCCC3)cc1	1%	-2%	27µM*	x	1%	0%
Cc1ccc(C(=O)OCC(=O)c2c[nH]c3ccccc23)cc1NC(=O)c1ccco1	u	0%	u	-4%	7%	-8%
CCOC(=O)N1CCN(C(=O)c2cc(-c3ccncc3)nc3ccccc23)CC1	-14%	x	2%	x	-19%	0%
COc1ccc2cc(-c3nc4ccc(C(=O)O)cc4[nH]3)c(=O)oc2c1	x	x	0.12µM*	x	x	x
CC1(C)NC(=O)N(CCOCCOc2ccc3ccccc3c2Br)C1=O	9%[1.84 µM]	-1%	u	7%	19%	u
CCOC(=O)c1cnc2c(-c3cccc(Br)c3)cnn2c1C	3.5µM*	x	2.4µM*	x	3.2µM*	u
Cc1ccc(NC2=C(Cl)C(=O)c3ccccc3C2=O)cc1	-33%	x	-23%	x	-34%	u
C=CCc1cccc(/C=N/NC(=O)c2ccc3nc[nH]c3c2)c1O	-49%	x	17µM*	x	-42%	u
Cc1cc(C)cc(NC(=O)CCn2c(=O)c3cccn3c3ccccc32)c1	-24%	x	-1%	x	-29%	-9%
Cc1cccn2cc(-c3cccc(NS(=O)(=O)c4ccc(Cl)c(Cl)c4)c3)nc12	x	x	9.5µM*	9%	x	x

High-throughput results as filed in PubChem.
